# PMC4336329 (PLoS ONE, 2015)
# Among all 310,000 compounds or so, about 2,200 (0.71%) showed an effect of 50% or more. The effect is printed as a negative number. Shown is part of a subset that was picked to be rich in strong results.
# Target: human ether-à-go-go-related gene (hERG) potassium channel (human, UniProt Q12809)
# Assay: primary screen, population patch clamp on CHO cells stably expressing hERG; higher = less effect of the substance
# Chain of human ether-à-go-go-related gene (hERG) potassium channel (Q12809 whole entry, looked up): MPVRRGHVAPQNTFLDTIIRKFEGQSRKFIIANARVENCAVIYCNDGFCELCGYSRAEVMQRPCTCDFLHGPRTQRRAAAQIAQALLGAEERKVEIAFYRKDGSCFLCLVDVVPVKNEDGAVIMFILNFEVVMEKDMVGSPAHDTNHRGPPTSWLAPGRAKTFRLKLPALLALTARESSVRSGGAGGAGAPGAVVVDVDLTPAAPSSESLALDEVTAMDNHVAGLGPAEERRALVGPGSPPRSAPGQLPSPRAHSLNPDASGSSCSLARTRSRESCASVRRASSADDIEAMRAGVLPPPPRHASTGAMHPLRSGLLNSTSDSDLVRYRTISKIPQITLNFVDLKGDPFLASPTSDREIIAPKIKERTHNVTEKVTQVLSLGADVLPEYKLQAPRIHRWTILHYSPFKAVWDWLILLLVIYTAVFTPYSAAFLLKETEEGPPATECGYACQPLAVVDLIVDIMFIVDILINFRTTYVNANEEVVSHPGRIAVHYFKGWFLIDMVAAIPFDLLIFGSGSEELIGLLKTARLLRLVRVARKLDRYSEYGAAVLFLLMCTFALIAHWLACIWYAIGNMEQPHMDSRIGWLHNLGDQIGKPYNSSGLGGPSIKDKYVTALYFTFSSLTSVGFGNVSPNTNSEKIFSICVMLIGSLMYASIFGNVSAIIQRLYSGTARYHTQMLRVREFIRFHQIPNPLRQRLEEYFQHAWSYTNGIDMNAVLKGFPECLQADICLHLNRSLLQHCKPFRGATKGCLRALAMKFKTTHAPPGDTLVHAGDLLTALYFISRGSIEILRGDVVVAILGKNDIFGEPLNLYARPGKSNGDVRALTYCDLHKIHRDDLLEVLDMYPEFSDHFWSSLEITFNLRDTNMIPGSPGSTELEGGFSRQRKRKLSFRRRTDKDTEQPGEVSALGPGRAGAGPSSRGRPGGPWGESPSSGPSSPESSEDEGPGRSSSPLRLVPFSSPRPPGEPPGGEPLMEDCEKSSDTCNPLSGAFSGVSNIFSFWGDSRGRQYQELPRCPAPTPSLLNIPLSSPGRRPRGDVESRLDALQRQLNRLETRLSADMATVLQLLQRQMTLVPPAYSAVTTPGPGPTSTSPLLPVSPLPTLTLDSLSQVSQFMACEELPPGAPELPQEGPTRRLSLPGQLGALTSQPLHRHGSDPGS
row,SMILES,"hERG current change (%, negative = inhibition) at 1uM [%]"
1,CCN1CCc2c(C#N)c(N3CCCCC3)nc(N3CCOCC3)c2C1,12.1
2,Cc1cc(Cl)ccc1C(=O)C1CCCN(C2CCSCC2)C1 (stereo not drawn),-49.3
3,O=C1N(C2CCCC2)C[C@@H]2C[C@@H](c3cccn3-c3ccccn3)N3CCC[C@@]123,-28.9
4,Cc1cccn2c(=O)c3cc(C#N)c(=NC(=O)c4cccs4)n(CC(C)C)c3nc12,7.98
5,O=C1NN=COc2ccccc21,4.08
6,CCOc1ccc(N2C(=O)CC(N3CCc4ccccc43)C2=O)cc1 (stereo not drawn),5.06
7,CC(C)n1cnc2c(NCc3ccccc3)nc(NCc3ccccc3)nc21,10.4
8,c1cnc2ccc(C(c3nnnn3C3CCCC3)N3CCN4CCCC4C3)cc2c1 (stereo not drawn),-19.5
9,CCCN1CCC[C@@H]2Cc3nc(N)ncc3C[C@H]21.Cl,8.86
10,COc1ccc(OCC(=O)Nc2c(C(=O)N3CCN(C)CC3)oc3ccccc23)cc1,-15
11,Cc1cccn2c(=O)c3cc(C(=O)NC4CCCC4)c(=N)n(CCCN4CCOCC4)c3nc12,-77.5
12,Cl.OCCN1CCN(c2nc(NCc3ccco3)c3ccccc3n2)CC1,-39.4
13,COCC(=O)N1CCC(n2nccc2NC(=O)c2ccccc2OC)CC1,14.1
14,Cc1nc(C)c(C(=O)NCc2ccccc2Cl)o1,10.8
15,O=C(NC(Cc1c[nH]c2ccccc12)C(=O)N1CCOCC1)c1cccs1 (stereo not drawn),11.2
16,COc1ccc(-c2nc(=S)[nH][nH]2)cc1OC,10.4
17,CCOC(=O)C(C)Oc1ccc(C2NC(=O)NC(C)=C2C(C)=O)cc1Br (stereo not drawn),4.32
18,CC(=O)c1cccc(Nc2cc(C)nc3c(C)cccc23)c1.Cl,-16.9
19,COc1ccc(C(=O)N/N=C/c2ccc(OC)c(CN3CCc4cc(OC)c(OC)cc4C3C)c2)cc1 (stereo not drawn),-85.1
20,CCC1(CC)C(=O)NC(=O)NC1=NCCc1c[nH]c2ccccc12,21.2
21,CCN(CC(=O)Nc1ccc(NC(C)=O)cc1)C(=O)c1cc2c(s1)CCCCC2,2.11
22,COc1cc(O)c(C(CC(=O)N2CCCC(C)C2)c2ccc3c(c2)OCO3)c(OC)c1 (stereo not drawn),14.5
23,COC(=O)c1oc2ccccc2c1NC(=O)c1ccccc1O,16.2

row,SMILES,"hERG current change (%, negative = inhibition) at 1uM [%]"
1,O=C(Nc1ccnn1C1CCN(CC(O)CO)CC1)C1CCCC1 (stereo not drawn),12.5
2,COc1cccc(OC)c1OCCCN1CCC(Cc2ccccc2)CC1.O=C(O)C(=O)O,-79.3
3,CCOCCCN(C)C1CCN(C(=O)c2oc3ccccc3c2NC(=O)c2cccc([N+](=O)[O-])c2)CC1,-86
4,CCCCCC(O)(CCN1CCCCC1)c1ccc(OCC)cc1.Cl (stereo not drawn),-82
5,Cc1cc2ccccc2c(=O)n1CC(=O)NCc1ccco1,18.5
6,CC1NC(=O)N(C)C2NC(=O)N(C)C(c3ccccc3)C12 (stereo not drawn),11.1
7,COCCNC(=O)c1cccc(OC2CCN(Cc3ccc(F)cc3OC)CC2)c1,10.6
8,Cc1sc2ncnc(N3CCC(C(=O)N(C)CC(=O)Nc4ccccc4Br)CC3)c2c1C,-8.93
9,NS(=O)(=O)c1cccc(NC(=O)CCCC2CCCCC2)c1,7.26
10,O=C(NCCCCc1ccccc1)Nc1cccc(F)c1,4.51
11,Fc1ccc(CSc2nnc3ccc(-c4ccncc4)nn23)cc1,-61.2
12,Cn1cccc1C(=O)NCC(c1ccc(F)cc1)N1CCOCC1 (stereo not drawn),5.02
13,Cc1nc(C)n(CC(O)COc2ccc3ccccc3c2)n1 (stereo not drawn),-0.527
14,CCN(CC(=O)Nc1ccc(C(=O)OC)cc1)C1CCCCC1,16.3
15,COc1ccc(CCNC(=O)CSc2n[nH]c(N)n2)cc1OC,18.1
16,Cc1ccc(CNC(=O)CSc2nc3ccccc3c(=O)n2CCCO)cc1,-51.3
17,COCCn1c(=N)c(C(=O)NCc2ccco2)cc2c(=O)n3ccccc3nc21,-88
18,Cc1cc(=O)oc2cc(OCCCN3C(=O)c4ccccc4C3=O)ccc12,-0.574
19,CC(=O)Nc1ccc(S(=O)(=O)NCC(=O)OCC(=O)N2CCc3ccccc32)cc1,2.85
20,COc1ccc(Nc2nnc(SCC(=O)N3CCCC3)s2)cc1,7.15
21,O=c1[nH]c2ccccc2n1C1CCCCC1,7.5
22,Cn1c(SCC(=O)Nc2ccc3c(c2)OCCO3)nnc1-c1ccccn1,6.5
